High-throughput results as filed in PubChem BioAssay.
FMDV RLuc = Primary qHTS Assay for Foot and Mouth Disease Virus Antivirals against NCGC Sytravon and CBC Compound Libraries: Renilla Luciferase Signal; FMDV replicon cells, Renilla luciferase signal; 120,000 tested, 0.32% active; AID 1745857, 2022; Potency, µM (highest dose often 57.5 µM), without a hit: top-dose activity change, negative = inhibition, actives largely listed as inhibitors; note: nearly all actives have a fitted effect of over 55% in size
FMDV FLuc = Primary qHTS Assay for Foot and Mouth Disease Virus Antivirals against NCGC Sytravon and CBC Compound Libraries: Firefly Luciferase Signal; 120,000 tested, 0.23% active; FMDV antiviral cell assay, firefly luciferase signal; Potency, µM (titrated, usually from 57.5 µM), for the others: at the top dose activity change, negative = inhibition, hits mostly inhibitors; note: nearly all actives have a fitted effect of over 60% in size
* marks the source's active call; other numbers are inactive results; ? = inconclusive; [ ] = remark or other dose. Sampled rows, rich in hits. Any-hit rate of the full collection: about 0.45%. Calls come from the whole dose curve. % is set by controls: 0 for no effect and ±100 for the full control effect; potency is the fitted concentration of half-maximal effect.

SMILES | FMDV RLuc | FMDV FLuc
Cc1[nH]c2ccccc2c1C(c1ccccc1F)c1c(C)[nH]c2ccccc12 | 5% | 10%
COc1ccc(CNC(=O)Cn2c(=O)oc3cc(S(=O)(=O)N4CCCC4)ccc32)cc1 | -8% | 16%
CCOC(=O)N1CCN(c2ncc3c(n2)CC(c2ccc(OC)c(OC)c2)CC3=O)CC1 (centres undefined) | -5% | -2%
COc1ccc(-c2oc(=O)oc2-c2ccc(OC)c(OC)c2)cc1OC | 5% | 12%
C=CCOc1ccc(/C=C(\C)[N+](=O)[O-])cc1OC | 32µM* | ?
O=C1CC(c2ccccc2O)Cc2nc(N3CCN(c4ccccc4F)CC3)ncc21 (centres undefined) | 11µM* | ?
O=C1CC(c2ccccc2O)Cc2nc(N3CCN(c4cccc(C(F)(F)F)c4)CC3)ncc21 (centres undefined) | 4µM* | 8.9µM*
COC(=O)c1ccc(NC(=O)CCc2c(C)nc3cc(-c4cccc(F)c4)nn3c2C)cc1 | -7% | ?
O=C(O)CCCC(=O)NCCN1CCCC1 | 14% | 36%
COc1ccc(Cn2c(C(=O)O)c(CNCc3ccccc3F)c3ccc(OC)cc32)cc1 | 0% | 35µM*
Cc1ccc(NCc2nc3ccccc3n2CCOc2ccccc2C)cc1 | 55% | 31%
N#Cc1ccc(NCCNC(=O)Nc2ccccc2)nc1 | -41% | 0%
CCCn1c(N(C)Cc2ccccc2)nc2c1c(=O)n(C)c(=O)n2C | ? | 14µM*
CC(C)Sc1nc2c(c(=O)n(C)c(=O)n2C)n1Cc1ccccc1Cl | -8% | 3%
CC(=O)N1CCCc2ccc(NC(=O)c3ccc(C(F)(F)F)cc3)cc21 | 1% | 3.2µM*
COc1ccc(-c2cc(C(=O)N3CCN(C(=O)C(=O)N4CCOCC4)CC3)c3ccccc3n2)cc1 | 62% | 233%
N#Cc1ccc(NCCNC(=O)C2CCCCC2)nc1 | 32µM* | ?
Cc1cccc(C(C)C)c1NC(=O)C(C)OC(=O)C1=CN2CCS(=O)(=O)N=C2C=C1 (centres undefined) | -10% | 2%
Fc1ccccc1-c1ccc(CNCC2CCNCC2)o1 | -28% | -8%
CC(C)c1ccc(-c2csc(Nc3ccc(C(=O)O)c(O)c3)n2)cc1 | -3% | 94%
COCCNC(=O)c1cc(-c2ccccc2)nc2ccc(C)cc12 | ? | 14%
COC(=O)C1CN(Cc2ccc(OC)cc2)CCS(=O)(=O)N1Cc1ccc(Cl)cc1 (centres undefined) | 0% | 0%
Fc1ccc(N/N=C/c2ccccc2Cl)c(F)c1 | 19% | 17%
Cc1cc(C(=O)OCC(=O)c2ccc(OCc3ccccc3)cc2)c2ccccc2n1 | 6% | 137%
Cc1ccc2c(CN3CCc4cc(S(N)(=O)=O)ccc43)cc(=O)oc2c1C | 19% | 150%
SMILES | FMDV RLuc | FMDV FLuc
COCCC(C)NC(=O)c1cc(=O)[nH]c2ccccc12 (centres undefined) | 11% | 18%
Cc1ccccc1C(=O)Nc1ccc2nc(SCC(=O)N(C)c3ccccc3)sc2c1 | -1% | -21%
COc1ccc(-c2nsc(NC(=O)COc3ccccc3OC)n2)cc1 | -4% | 11%
Cn1c(=O)c2c(nc(N(CCO)CCO)n2Cc2ccccc2)n(C)c1=O | 1% | 2%
CCn1c2c(c(=O)n3ncc(C(=O)N4CCN(c5ccc(C(C)=O)cc5)CC4)c13)CN(Cc1ccc(OC)cc1)CC2 | 22µM* | ?
CCS(=O)(=O)N1CCC(C(=O)N2CCN(c3cc(Cl)ccc3C)CC2)CC1 | -25% | -19%
COC1CC(OC2CCC3(C)C(CC[C@@H]4[C@@H]3CCC3(C)C(C5=CC(=O)OC5)C(OC(C)=O)CC43O)C2)OC(C)C1O (some centres undefined) | -76% | -83%
Cc1ccc(Cl)cc1N1CCN(C(=O)C2CCN(c3nnc(-n4c(C)ccc4C)s3)CC2)CC1 | ? | 10µM*
CC(C)c1ccc(NC(=O)c2ccc3c(c2)CCCN3S(C)(=O)=O)cc1 | 8.9µM* | ?
COc1cc(C=C2CCC/C(=C\c3ccc(O)c(OC)c3)C2=O)ccc1O | ? | 22µM*
Fc1ccccc1-c1ccc(-c2nn3c(-c4ccco4)nnc3s2)o1 | 1% | 42%
CC(C(=O)Nc1sc2c(c1C#N)CCCCC2)n1cnc2c1c(=O)n(C)c(=O)n2C (centres undefined) | 14µM* | ?
Cc1nc(-c2ccc(S(=O)(=O)Nc3ccc(F)c(F)c3)cc2)co1 | 149% | 12%
CCCCS(=O)(=O)c1oc(-c2cccs2)nc1S(=O)(=O)c1ccc(F)cc1 | -5% | 28µM*
COc1cc(Nc2nc3ccccc3nc2NS(=O)(=O)c2cc(C)ccc2C)cc(OC)c1 | -1% | 9%
Cc1cccc(Oc2ccc(NC(=O)c3ccc4c(c3)NC(=O)CS4)cc2)c1 | 22µM* | ?
COCCCNCc1c2ccccc2c(Cl)c2ccccc12 | 9% | 0%
CC(=O)N1c2ccccc2C(=O)C1N1CCN(c2cccc(C(F)(F)F)c2)CC1 (centres undefined) | -17% | -22%
CCn1c2ccccc2c2cc(CNCC3CCNCC3)ccc21 | 28µM* | ?
COc1ccc(NC(=O)c2ccc(Cl)cc2)c2cccnc12 | -12% | 43%
CC(C)CNc1nc(-c2ccc(S(=O)(=O)N3CCCC3)cc2)cs1 | 22µM* | ?
COc1ccc(-c2noc(CCCC(=O)Nc3cccc(Cl)c3C)n2)cc1 | -12% | -14%
Cc1nc2c(cc(OCc3ccc(F)cc3)c3ccsc32)s1 | -14%[1.06 µM] | 33%
COc1ccc(NC(=O)CCc2c(C)nc3cc(-c4cccc(F)c4)nn3c2C)cc1Cl | -6% | 28µM*
Cc1ccc(Nc2nc3nonc3nc2Nc2cccc(C(F)(F)F)c2)cc1Cl | 2.2µM* | ?
SMILES | FMDV RLuc | FMDV FLuc
COc1cc(OC)c(NC(=O)CCc2c(C)nc3cc(-c4ccccc4OC)nn3c2C)cc1Cl | 4% | -19%
CCCCCCCCCCCCCC[N+](C)(C)Cc1ccccc1 | 25µM* | ?
COCCOc1ccc(/C=C/C(=O)c2ccc(C#N)cc2)cc1OC | 13% | 10%
CCc1ccc(-c2nc(COC(=O)c3c(C)nsc3N)cs2)cc1 | 1.4µM* | ?
CC(C)(C)c1ccc(NC(=O)c2scc3c2CCCC3)cc1 | -4% | 25%
Clc1ccc(-c2ccc(CNCC3CCNCC3)o2)c(Cl)c1 | 28µM* | ?
CCOc1cc(/C=C/C(=O)c2ccc(Cl)cc2)cc(Cl)c1O | -2% | 17%
O=C(O)c1cc(F)ccc1Cl | 3% | 13%
O=C(Nc1ccnn1Cc1cccs1)c1ccc(S(=O)(=O)N2CCCC2)cc1 | ? | 14µM*
COc1ccc(-n2nnnc2C2CCN(S(=O)(=O)c3ccc(F)cc3Cl)CC2)cc1 | -1% | -1%
CCC(C(=O)Nc1sc2c(c1C#N)CCCC2)n1cnc2c1c(=O)n(C)c(=O)n2C (centres undefined) | 0% | -10%
Cc1onc(-c2ccccc2Cl)c1C(=O)Oc1ccccc1F | 37% | -19%
Cc1nn(-c2ccc3nncn3n2)c2c1C(c1ccccc1Cl)CC(=O)N2 (centres undefined) | -8% | -5%
Cc1cc(C)cc(-n2ccnc2SCC(=O)Nc2ccccc2F)c1 | 20µM* | ?
COc1ccc(NC(=O)c2ccccc2Cl)c2cccnc12 | -13% | 14%
CCCCOc1ccc(C(=O)NCCS(=O)(=O)N2CCN(c3ccc(F)cc3)CC2)cc1 | -12% | -16%
COC(=O)C1CN(Cc2ccc(OC)cc2)CCS(=O)(=O)N1Cc1ccc(C(F)(F)F)cc1 (centres undefined) | ? | 32µM*
COc1ccc(C2CC(=O)N3CN(Cc4ccccc4)CSC3=C2C#N)c(OC)c1 (centres undefined) | 20% | -1%
